Screening results (PubChem)
A selection: hits, their analogues and other compounds. The true share with any hit is near 3.6%.
DAT uptake mod = modulates human dopamine transporter uptake under cocaine | 110,000 compounds, 1.3% hits | Q01959 | B-score at 10 µM | AID 449768 | LLC-PK1 hDAT cells, [14C]-dopamine uptake with cocaine IC80; actives deviate in either direction;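 active = Z score or B-score, a plate-position-corrected score, falls beyond the plate's 99.7% confidence bounds, in either direction; inactive = both scores lie inside the 99.7% bounds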
Target sequence (Q01959 whole entry, looked up): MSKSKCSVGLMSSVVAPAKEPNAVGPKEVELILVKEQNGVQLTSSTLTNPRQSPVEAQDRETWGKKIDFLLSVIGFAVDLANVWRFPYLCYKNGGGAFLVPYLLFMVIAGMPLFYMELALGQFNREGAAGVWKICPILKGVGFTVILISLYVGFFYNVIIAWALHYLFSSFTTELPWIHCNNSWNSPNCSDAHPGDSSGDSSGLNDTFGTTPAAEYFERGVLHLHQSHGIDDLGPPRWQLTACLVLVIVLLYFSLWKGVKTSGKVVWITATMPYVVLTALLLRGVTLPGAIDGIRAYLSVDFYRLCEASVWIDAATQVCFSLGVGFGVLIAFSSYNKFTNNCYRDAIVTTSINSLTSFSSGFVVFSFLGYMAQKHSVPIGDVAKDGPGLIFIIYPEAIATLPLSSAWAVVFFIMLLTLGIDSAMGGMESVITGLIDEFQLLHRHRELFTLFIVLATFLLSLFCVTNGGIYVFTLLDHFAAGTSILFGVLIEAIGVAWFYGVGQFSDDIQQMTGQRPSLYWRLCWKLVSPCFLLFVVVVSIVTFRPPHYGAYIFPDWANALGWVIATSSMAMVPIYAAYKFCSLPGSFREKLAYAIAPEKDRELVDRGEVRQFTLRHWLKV
HCT116 PTEN-null = growth suppressors of cells with PTEN tumor suppressor deletion; viability, % at 10 µM; AID 827; HCT116 PTEN-null viability, CellTiter-Glo, 60 h; active compounds read low; 140,000 compounds, 1.2% hits;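 active = viability at or below a set limit, 4 SD under the median of all tested compounds, cut at about 3.7% in these data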;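 note: PTEN knockout HCT116 line with beta catenin targeted HCT116 as companion control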
WT yeast gro inh = growth inhibition of WT yeast, mitochondrial fusion screen; mitochondrial fusion phenotypic screen, WT strain; inhibition, % at 10 µM; 190,000 compounds, 2.1% hits; AID 1362; in the data active = inhibition above about 58%; tested in S. cerevisiae
bCat KO growth = beta-catenin-lacking colon tumor cell growth suppression; HCT116 beta-catenin knockout viability, CellTiter-Glo, 60 h; active compounds read low; 140,000 compounds, 1.5% hits; viability, % at 10 µM;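 active = viability at or under a set limit, the compound median less 4 SD, cut at about 6% in these data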
Large screens that a line does not name were inactive.

CCCCOc1ccc(C(=S)N2CCC(C(N)=O)CC2)cc1	none (no result: DAT uptake mod, HCT116 PTEN-null, bCat KO growth)
N#Cc1ccc(/C=C/C(=O)c2ccco2)cc1	HCT116 PTEN-null 1.6, bCat KO growth 2.3 (no result: DAT uptake mod)
CCc1cc(-c2n[nH]c(=S)n2-c2cccc(C)c2)cs1	WT yeast gro inh 61 (no result: DAT uptake mod)
Cc1ccc(Nc2nc(N)nc(CN3CCN(Cc4ccc5c(c4)OCO5)CC3)n2)cc1Cl	HCT116 PTEN-null 1.5, bCat KO growth 0.9
Cc1cc(C)nc(N/N=C/c2cccc(Cl)c2)n1	none (no result: DAT uptake mod, HCT116 PTEN-null, bCat KO growth)
CC1=NNC(=O)C1CCC(=O)N/N=C/C(Br)=C/c1ccccc1 (centres undefined)	none (no result: DAT uptake mod)
COc1ccc(/C=C/C(O)=C2/C(=O)NC3(C)CC2c2ccccc2O3)c(OC)c1OC (centres undefined)	none (no result: DAT uptake mod, HCT116 PTEN-null, bCat KO growth)
CCCn1c(O)c(/C=C2\C=NN=C2c2ccccc2)sc1=S	none
CCO[C@@H]1OC(C(=O)N2CCCCCCC2)=C[C@H](c2cn(C(C)=O)c3ccccc23)[C@H]1CCCO	none (no result: DAT uptake mod, HCT116 PTEN-null, bCat KO growth)
COc1ccc(C(=O)Nc2nnc(-c3ccco3)s2)cc1	HCT116 PTEN-null 1.8, bCat KO growth 1.6
O=C(CSCc1cccc(Cl)c1)Nc1ccccc1-c1ccccc1	WT yeast gro inh 64 (no result: DAT uptake mod)
N#CC1=C(N)N2C(=C(C#N)C1c1ccc(Br)cc1)Nc1ccccc12 (centres undefined)	HCT116 PTEN-null 2.2, bCat KO growth 1.9 (no result: DAT uptake mod)
Cc1ccc(C(=O)/C=C/c2ccccc2[N+](=O)[O-])cc1	none (no result: DAT uptake mod, HCT116 PTEN-null, bCat KO growth)
CCOc1ccc(S(=O)(=O)NCc2ccncc2)cc1	DAT uptake mod -2.73
CC1CCN(c2ccccc2NC(=S)NC(=O)C(C)(C)C)CC1	WT yeast gro inh 78 (no result: DAT uptake mod, HCT116 PTEN-null, bCat KO growth)
O=C(CSc1nc2ccc(NC(=O)CSc3nnnn3-c3ccccc3)cc2s1)Nc1ccccc1	none (no result: DAT uptake mod)
O=C(Nc1ccccc1-c1nc2ccccc2[nH]1)c1sc2ccccc2c1Cl	HCT116 PTEN-null 1.9, bCat KO growth 4.0 (no result: DAT uptake mod)
C#CC(=O)N(c1ccc(OC)cc1OC)C(C(=O)NC1CCCC1)c1cccs1 (centres undefined)	none (no result: DAT uptake mod, HCT116 PTEN-null, bCat KO growth)
COc1ccc(NC(=S)NCCC(c2ccccc2)c2ccccc2)c(OC)c1	WT yeast gro inh 65.3
CCCCNc1nc(N)nc(-c2cc(Cl)ccc2O)n1	none (no result: DAT uptake mod)
Cn1cccc1Cc1nnc(SCC(=O)Nc2ccc(F)cc2F)n1-c1ccc(F)cc1	DAT uptake mod -8.37
OCCn1nc2c3ccccc3nc-2n(-c2ccccc2)c1=S	DAT uptake mod -7.2
Cc1ccc(-c2nc3ccccc3s2)cc1NC(=S)NC(=O)c1cccc2ccccc12	HCT116 PTEN-null 1.7, bCat KO growth 1.3 (no result: DAT uptake mod)
O=C1NC(=S)N/C1=C/c1cc([N+](=O)[O-])ccc1O	DAT uptake mod -2.13
CN(C(=O)CCN1C(=O)C(C)(C)Nc2ccccc21)c1ccccc1	none
Cc1nc(-c2ccc(NC(=O)c3ccccc3Br)cc2)cs1	none (no result: DAT uptake mod)
O=C(c1ccc2c(c1)OCO2)N1CCC2(CC1)Oc1ccc(Cl)cc1C(=O)C21CC(c2ccc(Cl)cc2)=NO1 (centres undefined)	none (no result: HCT116 PTEN-null, WT yeast gro inh, bCat KO growth)
Cc1ccc(S(=O)(=O)N2CCOCC2)cc1C(=O)OCC(=O)NC1CCS(=O)(=O)C1 (centres undefined)	none (no result: DAT uptake mod)
CNC(=S)N/N=C1\C(=O)c2cccc3cccc1c23	HCT116 PTEN-null 1.2, bCat KO growth 2.6
CCC(C(=O)NC1CCCC1)N(C(=O)Cn1nnc(-c2ccc(C)cc2)n1)C1CCCC1 (centres undefined)	DAT uptake mod 3.7
Cc1cc(-c2ccccc2)nc(Cl)c1C#N	none (no result: DAT uptake mod)
CCn1c(CN2CCN(c3ccc(Cl)cc3)CC2)nc2ccccc21	WT yeast gro inh 60
Cn1c(CN2CCCC2)nc2cc(NC(=O)COc3ccc([N+](=O)[O-])cc3)ccc21	none (no result: DAT uptake mod)
CC(C)c1ccc(NC(=S)NNC(=O)c2cccs2)cc1	none (no result: DAT uptake mod, HCT116 PTEN-null, bCat KO growth)
Cc1ccc(-c2nn(CC(=O)O)c(=O)c3ccccc23)cc1	none
Cc1ccccc1Nc1nnc(SCC(=O)NC2CCCc3ccccc32)s1 (centres undefined)	none (no result: DAT uptake mod)
COc1ccc(/C=C/C(O)=C2/C(=O)N(C)C3(C)CC2c2ccccc2O3)cc1 (centres undefined)	HCT116 PTEN-null 1.4, bCat KO growth 1.8
CCC(=O)Nc1ccc2c(c1)ncn2-c1ccc(OC)cc1	DAT uptake mod 2.9
COc1ccc(/C=C/c2nc3cc(-c4ccccc4)ccc3o2)cc1O	WT yeast gro inh 67 (no result: DAT uptake mod)
c1ccc2c(c1)ncn2CCOCCOCCn1cnc2ccccc21	none
COc1ccccc1NS(=O)(=O)c1cc(NC(=O)c2cc3ccccc3oc2=O)ccc1C	none (no result: DAT uptake mod)
CSc1nc(C)c(C(=O)C[n+]2ccc(C)cc2)cc1C#N	none (no result: DAT uptake mod, HCT116 PTEN-null, bCat KO growth)
CCCCC1=CC2=CC(=O)C(C)(OC(=O)CC)C(=O)C2=CN1Cc1ccccc1 (centres undefined)	none (no result: HCT116 PTEN-null, WT yeast gro inh, bCat KO growth)
CNC(=O)c1ccsc1NC(=O)c1ccc2c(c1)CCCC2	WT yeast gro inh 72 (no result: DAT uptake mod)
COc1cccc(CNCCc2c[nH]c3ccccc23)c1OCc1ccc(F)cc1	HCT116 PTEN-null 1.2, bCat KO growth 1.4
COc1ccccc1Nc1nc(-c2sc(NC(=O)CC(C)C)nc2C)cs1	DAT uptake mod 2.7
CC1C(c2ccccc2)N(C)C(c2ccccc2)C(C)C1(O)C#Cc1ccccc1 (centres undefined)	WT yeast gro inh 75 (no result: DAT uptake mod)
c1ccc(-c2nc(N3CCOCC3)c3ccccc3n2)nc1	HCT116 PTEN-null 3.3
Cc1ccc(S(=O)(=O)N2CCC(=O)N(C(COCc3cccc(C(F)(F)F)c3)Cc3ccccc3)CC2)cc1 (centres undefined)	none
CC1(C)CC1C(=O)Nc1ccc([N+](=O)[O-])cc1Br (centres undefined)	none (no result: DAT uptake mod)
Cc1ccc(NC(=S)Nc2ccc(Cl)c(Cl)c2)c(OC(F)F)c1	WT yeast gro inh 80 (no result: DAT uptake mod)
Cc1ccc(-n2nc3ccc(NC(=S)NC(=O)/C=C/c4ccco4)cc3n2)cc1	none (no result: DAT uptake mod)
COC(=O)Cn1c(=NC(=O)c2sc3ccccc3c2Cl)sc2cc(S(N)(=O)=O)ccc21	none (no result: DAT uptake mod)
CCN(CC)CCOc1ccc(Br)cc1	none
Cc1ccc(NC(=O)c2c(C)noc2C)cc1	DAT uptake mod 0.36
CN(C)CCCNC(=O)/C(=C\c1ccc(-c2cccc([N+](=O)[O-])c2)o1)NC(=O)c1ccccc1	none (no result: DAT uptake mod, HCT116 PTEN-null, bCat KO growth)
Cc1nn(CCO)c(N)c1C1(O)C(=O)Nc2c(Cl)cc(Cl)cc21 (centres undefined)	none (no result: DAT uptake mod, HCT116 PTEN-null, bCat KO growth)
Cc1cccc(NC(=S)NNC(=S)NCc2ccccc2)c1	none (no result: HCT116 PTEN-null)
CN(C)CCCN(C(=O)c1ccc2c(c1)CCCC2)c1nc2ccc(F)cc2s1	HCT116 PTEN-null 2.7, WT yeast gro inh 86.7 (no result: DAT uptake mod)
Cc1cc(C2(c3ccc(O)c(C)c3)C(=O)Nc3ccccc32)ccc1O	HCT116 PTEN-null 1.5, bCat KO growth 1.1
O=C(O)C1CCCCC1C(=O)NCc1ccccn1 (centres undefined)	none (no result: DAT uptake mod, HCT116 PTEN-null, bCat KO growth)
CN(C)CCNC(=O)/C(=C/c1ccc(-c2ccc(Cl)cc2Cl)o1)NC(=O)c1ccccc1	HCT116 PTEN-null 1.5, bCat KO growth 1.9 (no result: DAT uptake mod)
Cc1cc(NC(=O)CSc2ncccc2C(=O)O)no1	none (no result: DAT uptake mod, HCT116 PTEN-null, bCat KO growth)
FC(F)(F)c1cnc(Sc2nc3nccc(-c4ccc(Cl)cc4)n3n2)c(Cl)c1	WT yeast gro inh 96 (no result: DAT uptake mod)
CCOc1ccc(NS(=O)(=O)c2ccc(C)c(C(=O)NCCCn3ccnc3)c2)cc1	none (no result: DAT uptake mod, HCT116 PTEN-null, bCat KO growth)
Cc1ccc(NC(=O)CC(O)(C(F)(F)F)C(F)(F)F)c(Br)c1	DAT uptake mod -3
Oc1cccc(/C=N/N(Cc2ccccc2)c2ccccc2)c1	WT yeast gro inh 90 (no result: DAT uptake mod, HCT116 PTEN-null, bCat KO growth)
COc1cc(CNCCc2c[nH]c3ccccc23)ccc1OCc1ccc(F)cc1	DAT uptake mod 4.4, HCT116 PTEN-null 2.0, WT yeast gro inh 86, bCat KO growth 1.5
Cc1ccc2nc(N(CCCN(C)C)C(=O)c3sc4ccccc4c3Cl)sc2c1	WT yeast gro inh 88.8 (no result: DAT uptake mod)
O=C(Nc1nc(-c2ccccc2)cs1)c1ccccc1NS(=O)(=O)c1ccc(F)cc1	WT yeast gro inh 78, bCat KO growth 4.4 (no result: DAT uptake mod)
